Hits are enriched below; roughly 7.2% of the tested compounds scored in any of these assays.
Sm TGR block – S. mansoni TGR enzyme inhibition. Q962Y6. purified TGR, DTNB reduction, TNB absorbance 405 nm. Potency, µM (titrated, usually from 114 µM), for the others: top-dose activity change, negative = inhibition, most hits filed as inhibitors. 360,000 compounds, 3% hits. AID 485364; note: nearly all actives have a fitted effect of over 60% in size
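First, TGR (20 nM dispensed) and NADPH were mixed with compound. Second, a 15 min room-temperature incubation followed. Third, further NADPH and then DTNB were added to start the reaction. Finally, TNB absorbance was monitored kinetically.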
FMDV antiviral – foot and mouth disease virus antiviral activity; AID 1159524; FMDV antiviral cell-based qHTS; Potency, µM (top dose mostly 57.9 µM), inactives show top-dose activity change, negative = inhibition, actives largely listed as inhibitors; 410,000 compounds, 1.2% hits; calls by dose curve; tested in HEK293T cells; note: read-out not given here; nearly all actives have a fitted effect of over 45% in size
RE007 growth inh – less growth of the S. pombe RE007 Vpr strain; 360,000 compounds, 0.21% hits; Potency, µM (highest dose often 92.2 µM), without a hit: top-dose activity change, negative = less growth, most hits filed as inhibitors; AID 651644; S. pombe RE007 Vpr strain, BacTiter-Glo ATP luminescence, 24 h; active = well fitted falling curve with a large enough effect; inconclusive = small, poorly fitted or top-dose-only effect; inactive = no such curve, though single readings can be large or run the other way; note: nearly all actives have a fitted effect of over 50% in size
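Fission yeast RE007 carrying one integrated HIV-1 vpr copy, seeded at OD 0.01 in PMG+AL medium with 23 nL pinned compound. Grown 24 h at 30 degrees; viability read by BacTiter-Glo luminescence after 5 min.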
HCV inhibitor – HCV inhibition; Huh7.5.1 HCVcc-Cre infection, luciferase reporter, 44 h; Potency, µM (doses to about 41.8 µM), for the others: at the highest dose activity change, negative = inhibition, usual class: inhibitors; 340,000 compounds, 3.4% hits
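Reporter virus HCVcc-Cre (~0.5 moi) infects cells exposed to compound; seeding density 1,000 cells/well with 4 h settling beforehand. Luminescence, 15 sec read, taken 44 h post-infection following a 15 min RT substrate incubation.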
MARV entry inh – Marburg virus entry inhibition. Marburg virus pseudotyped entry inhibition, cell reporter. AID 540276. 300,000 compounds, 1.8% hits. Potency, µM (titrated, usually from 37.8 µM), inactives show top-dose activity change, negative = inhibition, actives largely listed as inhibitors; calls by dose curve; tested in HEK293 cells
Lassa entry inh – inhibitors of Lassa virus binding or cell entry. 300,000 compounds, 1.2% hits. AID 540256. Potency, µM (series often up to 37.9 µM), without a hit: top-dose activity change, negative = inhibition, hits mostly inhibitors. Lassa virus pseudotype entry inhibition, cell reporter; calls by dose curve; tested in HEK293 cells; note: nearly all actives have a fitted effect of over 50% in size
* marks the source's active call; other numbers are inactive results; [ ] = another dose, or the depositor's remark. Unless noted, calls come from the whole dose curve; as a rule, active = well fitted curve in the direction sought with a large enough effect; inconclusive = small, poorly fitted or top-dose-only effect, or another doubt; inactive = no such curve, though single readings can be large; an effect the other way counts as inactive or inconclusive. % is set by controls: 0 for no effect and ±100 for the full control effect; potency is the fitted concentration of half-maximal effect.

Results for CCCc1nc2ccccc2c(C(=O)OCC(=O)N2CCc3ccccc32)c1CC ?
Sm TGR block: 6%; FMDV antiviral: inconclusive; RE007 growth inh: -21%; HCV inhibitor: 8.9µM*; MARV entry inh: inconclusive; Lassa entry inh: inconclusive

Results for Cc1ccc(OCCOCCN2CCN(C)CC2)c(C(C)(C)C)c1 ?
Sm TGR block: -14%; FMDV antiviral: -8%; RE007 growth inh: -24%; HCV inhibitor: inconclusive

Results for COC(=O)c1cc2occc2n1Cc1nc(-c2cccc(Br)c2)oc1C ?
Sm TGR block: -4%; FMDV antiviral: -18%; MARV entry inh: 3%[46.1 µM]

How did O=C(NC(=S)Nc1ccc(N2CCCCC2)cc1)c1ccc2c(c1)OCCO2 do in these assays?
Sm TGR block: -22%; FMDV antiviral: -28%; RE007 growth inh: -10%; HCV inhibitor: 13%; MARV entry inh: 5%; Lassa entry inh: inconclusive

What do the screens show for `CCOc1ccc2[nH]c3c(NCCCOC)ncnc3c2c1`?
Sm TGR block: -1%; FMDV antiviral: 27%; RE007 growth inh: 1%; HCV inhibitor: -24%

How did N#Cc1ccc(/C=N/NC(=O)c2cc(-c3cccs3)nc3ccccc23)cc1 do in these assays?
Sm TGR block: -4%; FMDV antiviral: 16%; RE007 growth inh: -1%; HCV inhibitor: -10%; MARV entry inh: 6.3µM*; Lassa entry inh: inconclusive

What do the screens show for `OC(c1ccccn1)c1c[nH]c2ccccc12` (configuration not stated)?
Sm TGR block: 22µM*; FMDV antiviral: 3%; RE007 growth inh: -15%; HCV inhibitor: 22%; MARV entry inh: 18%; Lassa entry inh: 4%

Results for O=C(Nc1ccc2oc(-c3ccccc3)nc2c1)c1ccncc1 ?
Sm TGR block: -35%; FMDV antiviral: inconclusive; RE007 growth inh: -18%; HCV inhibitor: 10µM*; MARV entry inh: inconclusive; Lassa entry inh: -13%

How did O=C(Nc1ccccc1)c1cc2ccc3ccccc3c2s1 do in these assays?
Sm TGR block: 0%; FMDV antiviral: 42%; RE007 growth inh: -7%; HCV inhibitor: 11µM*; MARV entry inh: inconclusive; Lassa entry inh: 11%

What do the screens show for `O=C(CCNS(=O)(=O)c1ccccc1C(F)(F)F)N1CCCCCCC1`?
Sm TGR block: -18%; FMDV antiviral: 9%; RE007 growth inh: 2%; HCV inhibitor: 6%

What do the screens show for `Cc1ccc(C(=O)NC(=S)NCc2ccccc2)cc1`?
Sm TGR block: 6.3µM*; FMDV antiviral: 44%; RE007 growth inh: inconclusive; HCV inhibitor: 0%

Results for COc1cc(-c2nc(-c3ccccc3)c(-c3cccs3)[nH]2)cc(OC)c1OC ?
Sm TGR block: -17%; FMDV antiviral: 0%; RE007 growth inh: -5%; HCV inhibitor: 22µM*; MARV entry inh: inconclusive; Lassa entry inh: -35%

How did Cc1cccc(N2CCN(C(=O)CCCSc3nc4ccccc4[nH]3)CC2)c1C do in these assays?
Sm TGR block: 3%; FMDV antiviral: 35µM*; RE007 growth inh: 2%; MARV entry inh: inconclusive; Lassa entry inh: -22%[14.3 µM]

How did CCOC(=O)N1CCN(C(=O)CCC(=O)c2ccc(OCC)cc2)CC1 do in these assays?
Sm TGR block: -1%; FMDV antiviral: 7%; RE007 growth inh: 3%; HCV inhibitor: 10%; MARV entry inh: 13%[46.1 µM]; Lassa entry inh: 11µM*

How did O=C(NCc1ccccn1)c1cnn(-c2ncc3c(n2)-c2ccccc2CC3)c1C1CC1 do in these assays?
FMDV antiviral: -12%

How did CC1=C[C@@H](C)O[C@@]2(C1)C(=O)Nc1cccc(Br)c12 do in these assays?
MARV entry inh: 1%[14.2 µM]; Lassa entry inh: inconclusive

What do the screens show for `CCOc1ccc(CC(=O)C2C(=O)CCCC2=O)cc1OCC`?
Sm TGR block: 32µM*; FMDV antiviral: -16%; RE007 growth inh: 2%; HCV inhibitor: -1%; MARV entry inh: 6%; Lassa entry inh: 15%

Assay outcomes from PubChem BioAssay.
